BAZ2B inh = qHTS Assay for Inhibitors of BAZ2B; Bromodomain adjacent to zinc finger domain protein 2B (Homo sapiens), Q9UIF8; 4.4% of 360,000 active; Potency, µM (series often up to 114 µM), for inactives: top-dose activity change, negative = inhibition, most hits filed as inhibitors; AlphaScreen BAZ2B-H3K14Ac peptide displacement; note: % is set by controls: 0 for no effect and ±100 for the full control effect; nearly all actives have a fitted effect of over 60% in size
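Multi-concentration screen (max 110 uM) measuring displacement of acetylated histone H3 peptide from BAZ2B by AlphaScreen, using 50 nM protein, 50 nM peptide and 10 ug/mL streptavidin donor plus Ni-chelate acceptor beads.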
G9a inh = qHTS Assay for Inhibitors of Histone Lysine Methyltransferase G9a. Histone-lysine N-methyltransferase EHMT2 (Homo sapiens), Q96KQ7. G9a H3K9 monomethylation, AlphaScreen, 2 h. Potency, µM (highest dose often 102 µM), without a hit: top-dose activity, negative = inhibition, most hits filed as inhibitors. 8.8% of 350,000 active. AID 504332, 2011; note: % is set by controls: 0 for no effect and ±100 for the full control effect; nearly all actives have a fitted effect of over 75% in size
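G9a (20 nM) was preincubated 15 min with compound, then reacted 2 h at room temperature with 500 nM biotin-H3K9 peptide and 20 µM SAM. Monomethyl-H3K9 detected by AlphaScreen using anti-H3K9me1 antibody.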
Sfp PPTase inh = qHTS Assay for Inhibitors of Bacillus subtilis Sfp phosphopantetheinyl transferase (PPTase). Biochemical Sfp PPTase activity, qHTS. Potency, µM, for the others: largest response in the series, negative = inhibition, hits mostly inhibitors. 3.5% of 310,000 active. AID 1490, 2009;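 note: the enzyme is Sfp with the accession as filed and its product quenches rhodamine fluorescence; 0% = enzyme reaction without inhibitor and -100% = no enzyme wells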
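With Hepes-Na pH 7.6 buffer containing 10 mM MgCl2, Sfp (15 nM) modified BHQ-2-YbbR (12.5 uM) using rhodamine-CoA (5 uM). Two reads 30 minutes apart at 525/598 nm yielded each well's rate.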
12-LOX inh = Primary qHTS assay for inhibitors of human arachidonate 12S-lipoxygenase (ALOX12): Round 2; Polyunsaturated fatty acid lipoxygenase ALOX12 (Homo sapiens), P18054; purified 12hLO, xylenol orange hydroperoxide absorbance; Potency, µM (doses to about 108 µM), inactives show top-dose activity change, negative = inhibition, actives largely listed as inhibitors; 1.1% of 580,000 active; note: % is set by controls: 0 for no effect and ±100 for the full control effect
Target sequence (P18054 whole entry, looked up): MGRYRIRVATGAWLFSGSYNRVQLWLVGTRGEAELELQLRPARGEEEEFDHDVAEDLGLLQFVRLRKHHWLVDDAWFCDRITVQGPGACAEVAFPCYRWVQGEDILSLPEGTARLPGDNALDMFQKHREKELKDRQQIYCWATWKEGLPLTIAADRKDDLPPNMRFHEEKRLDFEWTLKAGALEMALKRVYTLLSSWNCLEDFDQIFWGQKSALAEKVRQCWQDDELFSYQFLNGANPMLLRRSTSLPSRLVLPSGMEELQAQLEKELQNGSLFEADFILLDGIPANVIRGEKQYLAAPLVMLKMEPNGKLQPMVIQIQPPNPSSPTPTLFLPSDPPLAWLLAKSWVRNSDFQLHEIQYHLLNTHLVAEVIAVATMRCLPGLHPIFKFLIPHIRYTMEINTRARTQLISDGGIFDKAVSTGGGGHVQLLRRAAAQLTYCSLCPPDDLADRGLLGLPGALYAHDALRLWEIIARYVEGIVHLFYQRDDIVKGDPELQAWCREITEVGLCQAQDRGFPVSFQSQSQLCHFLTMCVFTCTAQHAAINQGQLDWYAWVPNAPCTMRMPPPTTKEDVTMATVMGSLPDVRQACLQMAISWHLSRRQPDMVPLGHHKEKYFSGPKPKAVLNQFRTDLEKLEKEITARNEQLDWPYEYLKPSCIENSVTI
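Hydroperoxide product was detected by ferrous iron/xylenol orange as the 573 to 405 nm absorbance ratio. Arachidonic acid at 40 uM (final) was turned over for 30 min at room temperature by 150 nM human 12hLO, pH 7.0 Hepes buffer, after 15 min compound preincubation.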
JMJD2A Tudor = qHTS Assay for Inhibitors of JMJD2A-Tudor Domain | Lysine-specific demethylase 4A (Homo sapiens), O75164 | AlphaScreen JMJD2A-Tudor / H3K4me3 peptide binding | Potency, µM (top dose mostly 114 µM), for the others: at the highest dose activity change, negative = inhibition, usual class: inhibitors | 4.4% of 390,000 active; note: % is set by controls: 0 for no effect and ±100 for the full control effect; nearly all actives have a fitted effect of over 50% in size
HP1b binding inh = HTS for Inhibitors of HP1-beta Chromodomain Interactions with Methylated Histone Tails | Potency, µM (highest dose often 114 µM), for the others: at the highest dose activity change, negative = inhibition, hits mostly inhibitors | 0.56% of 390,000 active | AlphaScreen HP1-beta / biotin-H3K9me3 peptide binding | AID 540317, 2011; note: nearly all actives have a fitted effect of over 70% in size
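HP1-beta protein (50 nM final) preincubated 30 min at room temperature with biotinylated H3(1-18)K9me3 peptide (50 nM) in PBS pH 7.4, 0.01% Tween-20, then compound added for 30 min. AlphaScreen streptavidin donor/nickel chelate acceptor beads (10 ug/mL final), 30 min dark, luminescence read.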
Active calls of the source: *; i = inactive; ? = inconclusive; · = not tested or not shown; ! = not active in a repeat; [ ] = dose if it differs, or a comment. Most compounds without a hit are left out; they make up all but 8.7% or so of the library. Calls come from the whole dose curve; as a rule, active = well fitted curve in the direction sought with a large enough effect; inconclusive = small, poorly fitted or top-dose-only effect, or another doubt; inactive = no such curve, though single readings can be large; an effect the other way counts as inactive or inconclusive. Potency is the fitted concentration of half-maximal effect.

SMILES | BAZ2B inh | G9a inh | Sfp PPTase inh | 12-LOX inh | JMJD2A Tudor | HP1b binding inh
CCN(CC)CCNC(=O)c1ccc(CN2CC(=O)N3CCCC3C2=O)cc1 (stereo not drawn) | · | · | · | 32% | · | ·
O=C(NC(=S)N1CCc2ccccc21)C1CCC1 | -24% | ? | -1% | -16% | -2% | 17%
Cc1cc(N2CCN(c3ccccc3Cl)CC2)n2cc(-c3ccccc3)nc2n1 | ? | 50µM* | ? | -10% | ? | 0%
CC(C)(C)Nc1nc(-c2ccc3c(c2)CCN3C(=O)C2CC2)cs1 | ? | 40µM* | -22% | -29% | ? | ?
Cc1ccc(/C=C2/NC(=O)N(Cc3ccc(Br)cc3)C2=O)o1 | -13% | 32µM* | 3.2µM* | 45µM* | 50µM* | -2%
O=C(NC(=S)NNC(=O)c1cccs1)c1ccco1 | 79%[57.1 µM] | ? | 79µM* | 0% | 2% | 33%
Cc1noc(NS(=O)(=O)c2ccc(NC(=O)CSc3nc4ccccc4s3)cc2)c1C | -15% | 8.9µM* | 50µM* | ? | ? | -31%
O=C1C2=C(Nc3ccccc3SC2c2ccccc2)c2ccccc21 (stereo not drawn) | · | · | · | 1% | · | ·
CCOC(=O)c1cccnc1 | · | 16%[59 µM] | 12% | · | · | ·
CCOc1ccc(NC(=S)Nc2ccc(OCC)cc2)cc1 | -19% | 3%[12.7 µM] | -3% | ? | -9% | 31%
CCOc1cccc(/C=N/NC(=O)c2ccc3c(c2)OCCO3)c1O | 4% | -6% | 13% | -16% | ? | -15%[57 µM]
CCOc1ccccc1/C=N/n1c(C2CCCCC2)n[nH]c1=S | -30% | 14µM* | -26% | 0% | ? | -7%
COc1ccc(S(=O)(=O)N2CCC(C(=O)NCCC(=O)Nc3cccc(Cl)c3)CC2)cc1 | -22% | -6% | 13% | 0% | 16µM* | 23%
CCCN1CCC(NC(=O)c2csc(C)c2CC)CC1 | · | · | · | -12% | · | ·
CC(C)Nc1nc(NC(C)C)nc(N(C)N)n1 | 3.2µM* | 52%[59 µM] | 13% | 4% | 35µM* | 30%
O=C(NCc1cccnc1)[C@@H]1C[C@@H](O)CN1C1CCN(C(=O)CN2CCCCCC2)CC1 | · | · | · | 84% | · | ·
CC(C)=NNc1nc2sc3c(c2c(=O)[nH]1)CC(C)(C)OC3 | 7% | ? | 16µM* | -1% | -24% | 43%
COc1cc(Cl)c(C)cc1NC(=O)Cn1c(C)cc2nc3n(c(=O)c21)CCCCC3 | · | · | · | -18% | · | ·
CN1C(=O)c2cccn2CC1CNC(=O)c1ccoc1 (stereo not drawn) | · | · | · | 47% | · | ·
Cc1oc(-c2ccccc2Cl)nc1CS(=O)(=O)CC(=O)N1CCc2ccccc21 | · | · | · | 13% | · | ·
Cc1ccc(C)c(C(=O)CSc2n[nH]c(-c3ccncc3)n2)c1 | -4% | -1% | -9% | -7% | 89µM* | 29%
Clc1ccc2nc(N3CCNCC3)nc(-c3ccccc3)c2c1 | 30% | 18%[59 µM] | -25% | -18% | 22% | 99%
Cc1cccc(NNC(=O)C(=O)NNc2cccc(C)c2)c1 | -12% | ? | -13% | 1.4µM* | 1% | 31%
CCN(CC)c1ccc(NS(=O)(=O)c2ccc3c(c2)CCCC3)cc1C(=O)O | · | · | · | 7.9µM* | · | ·
Cc1noc(NS(=O)(=O)c2ccc(N/C=C\C(=O)c3ccccc3)cc2)c1C | -34% | 50µM* | -2% | ? | 2%[11.4 µM] | -17%
SMILES | BAZ2B inh | G9a inh | Sfp PPTase inh | 12-LOX inh | JMJD2A Tudor | HP1b binding inh
Cc1ccccc1Nc1nc(-c2sc(NC(=O)c3ccccc3)nc2C)cs1 | ? | 35µM* | 25µM* | · | · | ·
Cc1ccccc1C(=O)N1CC2(Cc3ccccc3N([S+](C)(=O)[O-])C2)C1 | · | · | · | 45µM* | · | ·
O=c1cc(-c2cccc(F)c2)[nH]c2cc(Cl)ccc12 | · | -5% | 7% | · | · | ·
COc1ccc(C(=O)OCC(=O)NCc2ccco2)c(OC)c1 | · | · | · | 17% | · | ·
COc1cc(/C=N/O)c(Br)c(Br)c1O | · | · | · | -6% | · | ·
COc1ccc2c(CC(=O)OCC(=O)Nc3cc(C)c(C)cc3[N+](=O)[O-])coc2c1 | ? | 20µM* | 10% | -2% | ? | ?
N#C/C(=C\c1ccc(N2CCOCC2)o1)c1ccccc1 | 40µM* | ? | 25µM* | 20µM* | ? | -14%
CC(=C/C(=O)O)/C=C/c1ccc([N+](=O)[O-])cc1 | ? | 56µM* | 7% | -22% | -7% | 32%
COc1ccc(F)cc1CN(C)CC(=O)N1c2ccccc2NC(=O)CC1C (stereo not drawn) | · | · | · | 16% | · | ·
CCC(=Nc1ccccc1O)C1=C(O)CC(c2ccccc2)CC1=O (stereo not drawn) | -30% | -36% | 79µM* | 0% | -19% | 6%
CCC/C=C/c1ccc(CN2C(C(C)C)C(=O)N(Cc3cn(Cc4ccco4)nn3)CCS2(=O)=O)cc1 (stereo not drawn) | · | · | · | 45µM* | · | ·
CCOc1ccc(-n2c(-c3ccccc3)c[nH]c2=S)cc1 | -11% | 1.3µM* | -24% | ? | ? | 25%
Cc1ccc(C(=O)COC(=O)c2cc(=O)[nH]c3ccc(C)cc23)cc1 | · | · | · | -2% | · | ·
Cc1ccc(C(C)C)cc1OCC(=O)NNC(=O)Nc1ccccc1 | 7% | 79µM* | 5% | 7% | -11% | 48%
Cc1ccc(/C=N/n2c(C3CCCCC3)n[nH]c2=S)o1 | -37% | 2µM* | -29% | ? | 10µM* | ?
CC1N(C)c2cc(NC(=O)c3ccco3)ccc2C1(C)C (stereo not drawn) | 50µM* | ? | -24% | ? | ? | -11%
CCOC(=O)C1=C(C)OC(N)=C(C#N)C1c1cc(SCC)oc1C (stereo not drawn) | ? | 45µM* | 11% | -11% | -18% | 21%
O=C(NCc1cccs1)c1ccc2c(c1)CC(=O)N2Cc1ccc(F)cc1 | · | · | · | -23% | · | ·
CSC1=N/C(=C\c2ccc(C)o2)C(=O)S1 | 45µM* | 13µM* | ? | 45µM* | ? | -66%
N#Cc1ccc(N2CCN(C(=O)CCn3cncn3)CC2=O)cc1 | · | · | · | -3% | · | ·
Cc1ccccc1CS(=O)Cc1ccc(F)cc1Cl (stereo not drawn) | · | · | · | 5% | · | ·
